Screens from PubChem.
This is a sample that favours compounds with a hit; in the whole collection about 21% have one here.
HCV inhibitor: inhibitors of hepatitis C virus infection; Huh7.5.1 HCVcc-Cre infection, luciferase reporter, 44 h; Potency, µM (top dose mostly 41.8 µM), inactives show top-dose activity change, negative = inhibition, actives largely listed as inhibitors; hit rate 3.4% among 340,000; further: potency means the concentration at half of the fitted maximal effect; on the % scale 0 is the no-effect control and ±100 the full control effect
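A cell-based infection assay in which seeded cells (1,000 per well) receive test compound after 4 h, are inoculated with HCVcc-Cre at approximately 0.5 moi, and are incubated 44 h before luminescence detection.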
Cycloheximide cs: counter-screen hit for Shiga toxin inhibitors, cycloheximide; cell reporter, cycloheximide protein synthesis inhibition counterscreen; max response, %; hit rate 12% among 300,000; AID 2314; in the data active means max response mostly above about 13%, no sharp cut-off; inactive means mostly below about 14%; further: read at 38.3 µM for the half of the compounds with a filed dose; 0% is about no effect
Pf growth 48h: inhibits P. falciparum growth in the first generation, 48 h | Potency, µM (top dose mostly 28.7 µM), for inactives: at the top dose activity change, negative = inhibition, hits mostly inhibitors | hit rate 5.9% among 310,000 | AID 504832 | P. falciparum luciferase growth in erythrocytes, 48 h; further: potency means the concentration at half of the fitted maximal effect; on the % scale 0 is the no-effect control and ±100 the full control effect
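Growth was read as firefly luciferase luminescence after a 48 h, 37 C, 5% CO2 exposure of compounds to reporter-bearing P. falciparum cultures (0.1% parasitemia, 2% hematocrit final) in Albumax-supplemented RPMI 1640.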
HCMV inh: inhibitors of human cytomegalovirus; hit rate 4.5% among 410,000; AID 1259415; activity change, negative = inhibition, % at 57.5 µM; HFF cells, HCMV-luciferase reporter, 72 h; active compounds read low; in the data active means activity change below about -60%; inconclusive means no clear call, values can overlap the other calls; inactive means above about -39%; further: on the % scale 0 is the no-effect control and ±100 the full control effect
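Human foreskin fibroblasts infected with luciferase-reporter HCMV at MOI 1 PFU/cell, compounds at two doses. Luciferase measured 72 h post infection; normalized to buffer-only basal and Salinomycin (10uM) controls.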
Shiga toxin inh: inhibitors of Shiga toxin in Vero cells. AID 2315. inhibition, % at 38.7 µM. hit rate 9.2% among 290,000. Vero cells, Shiga toxin protein synthesis inhibition reporter; in the data active means inhibition mostly above about 28%, no sharp cut-off; inactive means mostly below about 43%; further: 0% is about no effect
Pf growth 96h: P. falciparum growth inhibition at 96 hours. P. falciparum luciferase reporter growth, 96 h. Potency, µM (titrated, usually from 28.7 µM), for the others: at the highest dose activity change, negative = inhibition, actives largely listed as inhibitors. hit rate 6.9% among 320,000; further: potency means the concentration at half of the fitted maximal effect; on the % scale 0 is the no-effect control and ±100 the full control effect
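Luminescence readout: decreased luciferase signal marks inhibited growth of reporter-expressing P. falciparum in infected red cells (2% hematocrit, 0.05% parasitemia final), exposed to compound two generations (96 h, 37 C, 5% CO2).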
Numbers without * were called inactive; ? = inconclusive; nt = not tested or not shown; ! = not active in a repeat. Unless noted, the call rests on the fitted dose curve; in most records, active means well fitted inhibition curve with a large enough effect; inconclusive means small, poorly fitted or top-dose-only effect, or another doubt; inactive means no such curve, though single readings can be large or run the other way.

SMILES	HCV inhibitor	Cycloheximide cs	Pf growth 48h	HCMV inh	Shiga toxin inh	Pf growth 96h
CCN(CCNC(=O)c1cccc(N2CCCC2=O)c1)c1ccccc1	?	2	nt	79	14	79%
COc1ccc(Cl)cc1NC(=O)CN(c1cccc(C)c1C)S(=O)(=O)c1ccccc1	nt	nt	nt	-62*	nt	nt
COc1cccc(-c2nn(-c3ccccc3)cc2CN(C)C(C)c2ccncn2)c1 (stereo not drawn)	-25%	6	?	20	19	?
COc1ccccc1-c1ccc(C(=O)O)o1	13%	22*!	29%	54	75	0%
COc1ccc(N2CCC(CNC(=S)Nc3cc(C)ccc3C)C2)cc1 (stereo not drawn)	?	-7	?	-36	-3	?
COc1cc(OC)c(OC)cc1/C=N/NC(=O)C[n+]1ccccc1	19%	-1	2%	?	-10	8%
COc1cccc(NC(=O)CSc2ccc3nnc(CCNC(=O)c4ccccc4)n3n2)c1	4%	10	-23%	11	-8	10µM*
O=C(NC1=NCCS1)c1ccc(Cl)c(Cl)c1	-20%	48*	182%	149	68*	0%
S=C(c1ccc(OCc2ccccc2)cc1)N1CCCC1	-22%	21*	35%	-4	39*	-10%
CC(=O)N1CC2(NC(=O)c3ccccc3N2)c2ccccc21 (stereo not drawn)	0%	-1	6%	-14	-6	0%
CC(C)Nc1nnc(SCC(=O)Nc2sccc2C#N)s1	-5%	nt	0%	-9	nt	?
CC(C)C(=O)N1CCN(c2ccc(NC(=O)c3ccc(Br)o3)cc2)CC1	0%	-3	-25%	-22	10	nt
Cc1ccc(NC(=O)c2ccccc2Cl)c(Cl)c1	-18%	42*	nt	32	69*	82%
COc1cccc(C(=O)Nc2ccccc2OCc2cc(=O)n3ccccc3n2)c1	nt	nt	nt	7	nt	nt
CCOC(=O)c1[nH]c(CSc2nnnn2-c2ccccc2C)c(C(=O)OCC)c1C	?	-8	10µM*	-13	-14	?
Cc1nonc1C(=O)N/N=C/c1cccc(O)c1	1%	54*	-15%	7	65*	2.1µM*
CC(C)(C)OC(=O)N1CCC(c2c(C(=O)NC3CC3)cnn2-c2ccccc2)CC1	4%	-1	12µM*	-17	-4	15%
Cc1ccc(CSc2nnc(-c3ccccn3)n2N)cc1	6%	23*	17%	-23	107*	19%
CCOC(=O)C(NC(=O)C1C(C)N1S(=O)(=O)c1ccc(C)cc1)C(=O)OCC (stereo not drawn)	1%	-2	83%	18	15	38%
O=S(=O)(c1ccc(OCC(O)CN2CCC(Cc3ccccc3)CC2)cc1)N1CCOCC1 (stereo not drawn)	?	-3	12µM*	-40	-7	?
CC(C)(C)OC(=O)NCc1ccc(CNC(=O)c2[nH]cnc2C(=O)NC2CCN(C(=O)OC(C)(C)C)CC2)cc1	?	nt	5.9µM*	nt	nt	?
O=C(COc1ccccc1Br)NCc1ccccn1	-17%	29*	nt	20	64*	?
CCc1ccccc1N1CC(c2nc3ccccc3n2Cc2cccc(C)c2)CC1=O (stereo not drawn)	nt	nt	nt	-6	nt	nt
COc1cc(C(=O)NCCCc2nc3ccccc3n2CC(C)C)cc(OC)c1OC	nt	nt	nt	8	nt	nt
CCOC(=O)c1ccc(-c2ccc(C3Nc4ccccc4C(=O)N3O)o2)cc1 (stereo not drawn)	?	33*	?	52	145*	-89%
SMILES	HCV inhibitor	Cycloheximide cs	Pf growth 48h	HCMV inh	Shiga toxin inh	Pf growth 96h
COc1cc(C#N)ccc1OCC(=O)Nc1cccc(S(=O)(=O)N2CCCC2)c1	-14%	3	9.3µM*	-10	-5	8.3µM*
COc1ccc(-c2nc(NC(=O)c3ccccc3)sc2-c2ccc([N+](=O)[O-])cc2)cc1	-7%	1	-13%	3	-11	?
CN(Cc1ccc(C(C)(C)C)cc1)C(=O)C1CSC2(C)CCC(=O)N12 (stereo not drawn)	-21%	nt	?	42	nt	?
COc1ccc(NC(=O)C2CCN(S(=O)(=O)c3cccc4nonc34)CC2)c(OC)c1	10%	-1	-13%	-26	-5	-7%
CCCCn1c(-c2cccc(Br)c2)nc2cc3[nH]c(=O)c(C(C)C)nc3cc21	4%	2	?	-5	3	6.6µM*
COc1ccccc1NC(=O)N1CCOCC1	27%	-4	11%	5	-4	2%
